Reference: the supplement of paper PMC10849652
Targets with a hit are over-represented here; the source holds about 8,800 in all. About 0.5% of all pairs of compound and target were hits. Values without a mark were called inactive.

Columns and labels:
Assay in all cases: log2 fold change, soluble protein after heating vs DMSO (PISA); higher = thermal stabilisation; K562 lysate, 10 uM; active = over 0.2 and 3.5 SD of the protein, either way, in both replicates (recomputed)
lapatinib = compound: CS(=O)(=O)CCNCc1ccc(-c2ccc3ncnc(Nc4ccc(OCc5cccc(F)c5)c(Cl)c4)c3c2)o1 [lapatinib]
In short: (§1)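 A 30 min treatment with 10 μM compound was applied to crude K562 extract at 1 mg/mL protein in PBS pH 7.4 with 1 mM MgCl2. Heating for 3 min spanned 48°C-58°C, after which aliquots were pooled, adjusted to 0.5% NP-40 at 4°C and spun at 21,000xg for 90 min. TMTpro 16plex LC-MS/MS of the supernatant, with channel sums equalised, gave values recorded as log-two fold change in thermal stability against solvent controls, from duplicates.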

pictilisib = compound: CS(=O)(=O)N1CCN(Cc2cc3nc(-c4cccc5[nH]ncc45)nc(N4CCOCC4)c3s2)CC1 [pictilisib]
In short: as §1

crizotinib = compound: C[C@@H](Oc1cc(-c2cnn(C3CCNCC3)c2)cnc1N)c1c(Cl)ccc(F)c1Cl [crizotinib]
In short: as §1

[1] = compound: C[C@H](C1=CC=C(C=C1)C(=O)NC2=C3C=CNC3=NC=C2)N
In short: as §1

duvelisib = compound: C[C@H](Nc1ncnc2nc[nH]c12)c1cc2cccc(Cl)c2c(=O)n1-c1ccccc1 [duvelisib]
In short: as §1

gandotinib = compound: Cc1cc(Nc2cc(CN3CCOCC3)c3nc(C)c(Cc4ccc(Cl)cc4F)n3n2)n[nH]1 [gandotinib]
In short: as §1

tozasertib = compound: Cc1cc(Nc2cc(N3CCN(C)CC3)nc(Sc3ccc(NC(=O)C4CC4)cc3)n2)n[nH]1 [tozasertib]
In short: as §1

doramapimod = compound: Cc1ccc(-n2nc(C(C)(C)C)cc2NC(=O)Nc2ccc(OCCN3CCOCC3)c3ccccc23)cc1 [doramapimod]
In short: as §1

bafetinib = compound: Cc1ccc(NC(=O)c2ccc(CN3CC[C@H](N(C)C)C3)c(C(F)(F)F)c2)cc1Nc1nccc(-c2cncnc2)n1 [bafetinib]
In short: as §1

[2] = compound: Cc1cccc(CC(=O)N2CCc3c2ccc(-c2cn(C)c4ncnc(N)c24)c3F)n1
In short: as §1

UniProt O15550, sequence (O15550 whole entry, looked up): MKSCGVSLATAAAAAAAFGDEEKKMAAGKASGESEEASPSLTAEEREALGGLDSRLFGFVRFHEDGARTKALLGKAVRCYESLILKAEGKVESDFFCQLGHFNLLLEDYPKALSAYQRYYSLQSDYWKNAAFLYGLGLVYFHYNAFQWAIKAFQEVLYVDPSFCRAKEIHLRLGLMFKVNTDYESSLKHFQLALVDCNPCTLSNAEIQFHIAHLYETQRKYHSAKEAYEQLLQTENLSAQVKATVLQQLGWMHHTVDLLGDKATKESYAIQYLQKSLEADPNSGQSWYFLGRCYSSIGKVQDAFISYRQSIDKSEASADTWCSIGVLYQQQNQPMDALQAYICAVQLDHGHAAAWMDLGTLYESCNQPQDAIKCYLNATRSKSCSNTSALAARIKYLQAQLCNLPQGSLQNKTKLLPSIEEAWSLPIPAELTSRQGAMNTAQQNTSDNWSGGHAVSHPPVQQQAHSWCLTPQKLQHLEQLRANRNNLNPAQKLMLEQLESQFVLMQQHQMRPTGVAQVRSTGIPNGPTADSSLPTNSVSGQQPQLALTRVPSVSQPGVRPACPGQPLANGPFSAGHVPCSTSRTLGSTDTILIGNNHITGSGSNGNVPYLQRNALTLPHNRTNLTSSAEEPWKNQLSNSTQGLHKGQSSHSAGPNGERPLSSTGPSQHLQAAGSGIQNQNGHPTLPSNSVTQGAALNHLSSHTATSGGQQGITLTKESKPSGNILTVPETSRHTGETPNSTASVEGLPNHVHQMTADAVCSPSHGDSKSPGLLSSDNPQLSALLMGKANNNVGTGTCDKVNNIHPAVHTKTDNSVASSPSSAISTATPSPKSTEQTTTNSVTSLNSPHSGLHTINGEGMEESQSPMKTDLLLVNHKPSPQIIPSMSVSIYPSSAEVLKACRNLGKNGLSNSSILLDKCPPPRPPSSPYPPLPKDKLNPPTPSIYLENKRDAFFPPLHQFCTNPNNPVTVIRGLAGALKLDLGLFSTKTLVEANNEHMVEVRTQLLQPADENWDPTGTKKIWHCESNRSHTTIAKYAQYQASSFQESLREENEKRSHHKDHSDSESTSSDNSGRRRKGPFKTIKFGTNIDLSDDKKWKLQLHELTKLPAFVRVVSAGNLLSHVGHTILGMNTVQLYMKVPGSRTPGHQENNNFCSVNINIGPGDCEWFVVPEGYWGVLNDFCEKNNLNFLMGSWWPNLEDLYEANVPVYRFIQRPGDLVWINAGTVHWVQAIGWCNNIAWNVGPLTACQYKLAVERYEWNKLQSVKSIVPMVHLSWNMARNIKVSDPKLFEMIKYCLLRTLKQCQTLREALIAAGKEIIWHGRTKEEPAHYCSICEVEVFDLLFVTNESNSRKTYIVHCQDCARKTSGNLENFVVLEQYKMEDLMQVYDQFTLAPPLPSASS
UniProt O60547, sequence (O60547 whole entry, looked up): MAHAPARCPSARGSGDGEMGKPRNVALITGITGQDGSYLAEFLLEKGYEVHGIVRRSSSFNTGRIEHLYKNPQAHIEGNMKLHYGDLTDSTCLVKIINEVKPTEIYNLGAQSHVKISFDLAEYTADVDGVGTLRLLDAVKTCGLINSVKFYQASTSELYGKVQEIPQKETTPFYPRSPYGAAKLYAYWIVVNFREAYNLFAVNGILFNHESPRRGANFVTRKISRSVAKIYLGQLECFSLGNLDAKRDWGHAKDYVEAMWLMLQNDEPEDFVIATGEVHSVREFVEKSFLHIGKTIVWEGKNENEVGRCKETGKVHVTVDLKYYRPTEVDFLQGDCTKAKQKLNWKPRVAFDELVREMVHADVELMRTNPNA
UniProt Q6NT76, sequence (Q6NT76 whole entry, looked up): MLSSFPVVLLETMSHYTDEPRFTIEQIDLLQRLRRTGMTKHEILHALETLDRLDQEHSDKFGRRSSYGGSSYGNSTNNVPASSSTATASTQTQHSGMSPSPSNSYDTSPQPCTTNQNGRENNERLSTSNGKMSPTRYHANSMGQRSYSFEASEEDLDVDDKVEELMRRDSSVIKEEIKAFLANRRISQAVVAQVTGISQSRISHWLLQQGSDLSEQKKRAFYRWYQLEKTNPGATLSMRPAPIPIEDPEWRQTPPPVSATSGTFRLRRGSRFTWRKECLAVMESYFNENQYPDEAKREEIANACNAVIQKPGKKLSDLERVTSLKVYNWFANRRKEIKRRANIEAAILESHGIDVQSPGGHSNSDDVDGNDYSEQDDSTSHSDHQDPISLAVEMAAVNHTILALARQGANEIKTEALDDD
UniProt P26583, sequence (P26583 whole entry, looked up): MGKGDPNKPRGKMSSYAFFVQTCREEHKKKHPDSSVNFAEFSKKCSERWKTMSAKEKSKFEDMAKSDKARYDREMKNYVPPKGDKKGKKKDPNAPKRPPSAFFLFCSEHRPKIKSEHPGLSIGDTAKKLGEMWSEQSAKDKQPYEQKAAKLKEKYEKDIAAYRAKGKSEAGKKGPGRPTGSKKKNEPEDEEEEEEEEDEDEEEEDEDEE
UniProt P35914, sequence (P35914 whole entry, looked up): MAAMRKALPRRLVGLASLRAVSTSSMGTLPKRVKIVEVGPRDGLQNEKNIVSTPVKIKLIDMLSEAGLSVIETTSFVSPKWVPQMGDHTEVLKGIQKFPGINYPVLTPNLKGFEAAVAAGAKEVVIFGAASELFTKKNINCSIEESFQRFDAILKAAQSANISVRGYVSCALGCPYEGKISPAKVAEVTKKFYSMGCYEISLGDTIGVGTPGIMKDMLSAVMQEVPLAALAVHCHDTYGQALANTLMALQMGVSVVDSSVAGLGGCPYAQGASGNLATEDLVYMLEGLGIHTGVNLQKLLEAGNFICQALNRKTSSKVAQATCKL
UniProt Q96AB3, sequence (Q96AB3 whole entry, looked up): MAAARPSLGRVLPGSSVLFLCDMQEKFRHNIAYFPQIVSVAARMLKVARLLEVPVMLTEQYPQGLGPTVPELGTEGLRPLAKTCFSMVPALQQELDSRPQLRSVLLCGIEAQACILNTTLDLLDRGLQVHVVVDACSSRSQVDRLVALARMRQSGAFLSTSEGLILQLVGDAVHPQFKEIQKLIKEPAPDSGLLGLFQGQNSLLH
UniProt Q9H6K1, sequence (Q9H6K1 whole entry, looked up): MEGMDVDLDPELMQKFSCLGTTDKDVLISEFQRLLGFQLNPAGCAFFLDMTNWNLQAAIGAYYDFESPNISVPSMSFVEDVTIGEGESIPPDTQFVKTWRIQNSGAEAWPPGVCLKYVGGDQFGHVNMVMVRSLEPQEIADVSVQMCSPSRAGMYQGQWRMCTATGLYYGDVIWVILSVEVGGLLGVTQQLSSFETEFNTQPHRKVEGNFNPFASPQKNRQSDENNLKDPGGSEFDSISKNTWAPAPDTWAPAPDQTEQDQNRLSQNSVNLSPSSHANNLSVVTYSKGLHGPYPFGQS
UniProt Q07666, sequence (Q07666 whole entry, looked up): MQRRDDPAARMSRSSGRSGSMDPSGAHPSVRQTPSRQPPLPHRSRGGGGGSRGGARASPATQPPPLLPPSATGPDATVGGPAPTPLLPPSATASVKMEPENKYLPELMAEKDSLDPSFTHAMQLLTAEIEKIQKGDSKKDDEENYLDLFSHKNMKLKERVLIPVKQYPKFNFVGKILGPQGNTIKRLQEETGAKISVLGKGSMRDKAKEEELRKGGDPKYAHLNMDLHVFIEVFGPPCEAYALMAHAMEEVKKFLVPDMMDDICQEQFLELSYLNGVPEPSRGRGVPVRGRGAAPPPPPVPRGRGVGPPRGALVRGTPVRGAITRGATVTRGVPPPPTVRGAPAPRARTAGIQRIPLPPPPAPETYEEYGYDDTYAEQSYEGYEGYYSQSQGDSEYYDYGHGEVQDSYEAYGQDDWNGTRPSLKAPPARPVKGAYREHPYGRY
UniProt Q99871, sequence (Q99871 whole entry, looked up): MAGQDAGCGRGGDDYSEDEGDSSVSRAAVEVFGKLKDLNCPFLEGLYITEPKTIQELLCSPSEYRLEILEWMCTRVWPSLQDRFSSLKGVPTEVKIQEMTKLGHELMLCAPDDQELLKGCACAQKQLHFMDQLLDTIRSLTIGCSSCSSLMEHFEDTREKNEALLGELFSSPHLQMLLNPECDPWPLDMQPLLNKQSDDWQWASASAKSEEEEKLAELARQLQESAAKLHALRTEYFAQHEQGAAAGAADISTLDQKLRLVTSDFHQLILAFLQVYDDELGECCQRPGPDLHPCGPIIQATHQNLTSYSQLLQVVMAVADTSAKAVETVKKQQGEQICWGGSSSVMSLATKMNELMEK
UniProt P15260, sequence (P15260 whole entry, looked up): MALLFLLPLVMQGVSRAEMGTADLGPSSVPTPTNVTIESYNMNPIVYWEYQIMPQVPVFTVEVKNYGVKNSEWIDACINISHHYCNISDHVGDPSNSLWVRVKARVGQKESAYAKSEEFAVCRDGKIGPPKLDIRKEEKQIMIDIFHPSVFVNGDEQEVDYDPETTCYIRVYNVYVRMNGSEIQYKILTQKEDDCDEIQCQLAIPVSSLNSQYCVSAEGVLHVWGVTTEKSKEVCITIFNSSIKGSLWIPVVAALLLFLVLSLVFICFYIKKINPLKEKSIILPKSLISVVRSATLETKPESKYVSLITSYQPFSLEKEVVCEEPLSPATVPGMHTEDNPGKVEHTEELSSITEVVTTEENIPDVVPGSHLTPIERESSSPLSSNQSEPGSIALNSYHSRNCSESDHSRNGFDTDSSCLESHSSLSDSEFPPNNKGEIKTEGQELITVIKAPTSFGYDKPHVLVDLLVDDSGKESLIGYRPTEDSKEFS
UniProt Q9H4A5, sequence (Q9H4A5 whole entry, looked up): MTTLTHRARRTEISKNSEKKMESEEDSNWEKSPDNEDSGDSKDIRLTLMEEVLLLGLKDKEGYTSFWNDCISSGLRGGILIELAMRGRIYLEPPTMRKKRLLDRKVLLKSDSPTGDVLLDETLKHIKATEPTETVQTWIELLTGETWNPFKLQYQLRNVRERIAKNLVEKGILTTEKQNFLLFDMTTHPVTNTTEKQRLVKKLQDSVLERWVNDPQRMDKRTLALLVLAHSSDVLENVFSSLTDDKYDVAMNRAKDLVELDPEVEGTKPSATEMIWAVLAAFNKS

Target | log2 fold change (lapatinib) | log2 fold change (pictilisib) | log2 fold change (crizotinib) | log2 fold change [1] | log2 fold change (duvelisib) | log2 fold change (gandotinib) | log2 fold change (tozasertib) | log2 fold change (doramapimod) | log2 fold change (bafetinib) | log2 fold change [2]
KDM6A (UniProt O15550) | 0.033 | 0.046 | 0.003 | -0.028 | 0.032 | 0.009 | 0.01 | 0.022 | 0.002 | 0.013
GMPS (UniProt P49915) | -0.008 | -0.014 | 0.007 | 0.115 | 0.006 | -0.071 | -0.001 | -0.036 | -0.012 | -0.032
ISOC2 (UniProt Q96AB3) | -0.036 | 0.038 | 0.023 | 0.05 | -0.038 | -0.076 | -0.065 | -0.014 | -0.058 | 0.095
HACE1 (UniProt Q8IYU2) | -0.05 | 0.005 | 0.026 | -0.491 (active) | 0.033 | 0.302 | -0.036 | 0.015 | -0.036 | 0.426
HNRNPDL (UniProt O14979) | 0.04 | -0.002 | -0.005 | 0.016 | 0.04 | -0.025 | -0.056 | 0.104 | 0.072 | -0.035
HNRNPUL1 (UniProt Q9BUJ2) | -0.008 | -0.05 | 0.043 | 0.005 | 0.01 | -0.013 | 0.012 | -0.107 | 0.051 | -0.023
GOLPH3L (UniProt Q9H4A5) | 0.019 | -0.048 | -0.106 | -0.028 | -0.027 | -0.05 | -0.071 | -0.009 | -0.146 | 0.029
HECTD3 (UniProt Q5T447) | -0.047 | -0.098 | -0.034 | -0.001 | -0.006 | -0.013 | 0.018 | 0.056 | -0.13 | -0.004
HNRNPLL (UniProt Q8WVV9) | 0.017 | -0.026 | -0.038 | -0.01 | -0.016 | -0.031 | 0 | 0.01 | -0.031 | 0.027
GRK6 isoform 2 (UniProt P43250) | -0.122 | -0.088 | 0.084 | -0.066 | -0.04 | 0.058 | -0.063 | 0.046 | 0.065 | 0.028
ILRUN (UniProt Q9H6K1) | -0.045 | -0.033 | 0.009 | -0.025 | 0.016 | 0.012 | 0.013 | -0.028 | -0.023 | -0.017
HNRNPL (UniProt P14866) | 0.005 | -0.02 | -0.042 | 0.018 | 0.03 | -0.081 | -0.011 | -0.018 | 0.004 | -0.016
HAUS7 isoform 2 (UniProt Q99871) | 0.022 | 0.012 | -0.053 | 0.102 | -0.063 | -0.156 | -0.113 | 0.072 | -0.139 | 0.015
GTPBP2 (UniProt Q9BX10) | 0.064 | -0.056 | -0.052 | 0.021 | 0.043 | -0.098 | -0.048 | 0.027 | -0.038 | 0.009
GMDS (UniProt O60547) | -0.019 | -0.035 | -0.01 | 0.004 | 0.012 | -0.013 | -0.016 | 0.018 | 0.001 | -0.021
IMPDH2 (UniProt P12268) | 0.027 | 0.043 | -0.007 | -0.011 | -0.012 | -0.04 | -0.017 | 0.029 | 0.041 | 0.012
INTS1 (UniProt Q8N201) | -0.051 | -0.011 | -0.067 | 0.05 | -0.04 | -0.136 | 0.007 | -0.001 | -0.164 | 0.031
HMGB2 (UniProt P26583) | 0.006 | 0.021 | 0.052 | 0.266 (active) | -0.01 | -0.16 | -0.022 | -0.088 | 0.14 | -0.244 (active)
IFNGR1 (UniProt P15260) | -0.076 | 0.153 | -0.008 | -0.497 | 0.196 | 0.263 | -0.001 | -0.034 | -0.144 | 0.378
HMGCL (UniProt P35914) | -0.005 | -0.029 | 0.012 | 0.033 | 0.002 | -0.029 | 0.026 | 0.008 | -0.016 | -0.031
KCT2 (UniProt Q8NC54) | -0.005 | -0.018 | 0.048 | -0.331 (active) | 0.018 | 0.277 (active) | 0.005 | -0.028 | -0.023 | 0.099
KCTD20 (UniProt Q7Z5Y7) | -0.064 | 0.039 | -0.077 | 0.006 | -0.082 | 0.006 | -0.119 | -0.01 | 0.007 | -0.005
GOLPH3 (UniProt Q9H4A6) | 0.007 | -0.013 | -0.123 | -0.049 | 0.005 | 0.034 | 0.025 | 0.031 | -0.073 | 0.045
KHDRBS1 (UniProt Q07666) | -0.035 | 0.024 | 0.025 | 0.046 | 0.005 | -0.08 | 0.008 | -0.017 | 0.039 | -0.031
GSE1 (UniProt Q14687) | 0.006 | -0.032 | -0.014 | -0.073 | -0.015 | 0.011 | 0.008 | -0.019 | -0.006 | 0.051
HADH isoform 2 (UniProt Q16836) | -0.011 | 0.04 | 0.031 | 0.057 | -0.044 | -0.05 | 0.053 | -0.055 | 0.045 | -0.055
GSK3B isoform 2 (UniProt P49841) | -0.083 | 0.191 | 0.003 | 0.018 | -0.02 | 0.59 | -0.078 | 0.03 | -0.041 | -0.06
GUSB (UniProt P08236) | -0.097 | -0.012 | -0.044 | -0.547 (active) | 0.017 | 0.228 | 0.02 | 0.037 | -0.057 | 0.27
GSTP1 (UniProt P09211) | -0.015 | 0.021 | -0.018 | -0.025 | 0.001 | -0.035 | -0.007 | -0.006 | 0.01 | 0.003
HMBOX1 isoform 5 (UniProt Q6NT76) | 0.254 (active) | -0.097 | 0.023 | 0 | 0.021 | 0.052 | 0.035 | -0.013 | 0.112 | 0.129
